Assay outcomes from PubChem.
Peg3 prom inh-1: Peg3 promoter activity inhibition; inhibition, % at 20 µM; AID 588405; 360,000 tested, 1.7% active; HeLa PEG-Prom luciferase reporter, luminescence, overnight;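 active means inhibition of at least 50% at 20 µM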
KKLEB tox: CF airway cell cytotoxicity counter-screen; KKLEB CF airway cells viability, ATPlite luminescence, overnight; stronger effect = lower value; cells stimulated with P. aeruginosa culture filtrate; 360,000 tested, 0.36% active; AID 602141; activity change (cytotoxicity), % at 5 µM;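 active means corrected activity change at or below -50% at 5 µM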
CF NFkB inh: inhibitors of cystic fibrosis induced NF-kB | KKLEB NF-kB-GFP reporter, PAF-induced, GFP fluorescence overnight | inhibition, % at 5 µM | 360,000 tested, 0.86% active;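 active means at least 50% inhibition at 5 µM, scaled per plate between neutral and stimulator controls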;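 further: PAF is a Pseudomonas aeruginosa culture filtrate used as stimulus; plate controls were PAF-stimulated DMSO wells for no effect and unstimulated DMSO wells for full effect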
Shn3 inh set2: Schnurri-3 reporter inhibition in Clone20 osteoblasts. Clone20 osteoblast Shn3 3'UTR firefly luciferase, 24 h. inhibition, % at 12.5 µM. 360,000 tested, 0.52% active;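 active means mean inhibition of at least 75% with every replicate also reaching 75%; inconclusive means mean inhibition at least 75% but some replicate below; inactive means mean inhibition below 75%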;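 further: 0% = median of neutral control wells and 100% = pilot-screen positive control compound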
HIF-2a block: HIF-2a inhibition; 786-0 RCC cells HIF-2a reporter, luciferase luminescence, overnight; inhibition, % at 18.8 µM; 360,000 tested, 0.72% active; AID 624352;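 active means inhibition of the luminescence signal of 40% or more relative to plate controls, in a single-dose primary screen at 18.75 µM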
TRPM1 prom inh: reduces MITF-dependent TRPM1 promoter luciferase signal; SK-MEL-5 TRPM1 promoter luciferase, 24 h; inhibition, % at 12.5 µM; 330,000 tested, 0.83% active; AID 488899;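 active means mean inhibition across replicates of 60% or more, whatever share of single replicates reaches that level; inconclusive means some that reach 60%, reason not given; inactive means mean inhibition across replicates below 60%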
Peg3 prom inh-2: confirmation of Peg3 promoter inhibitors. HeLa PEG-Prom luciferase reporter, luminescence, overnight. inhibition, % at 20 µM. shares compounds with Peg3 prom inh-1. 1,300 tested, 84% active;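 active means at 20 µM dose, 40% or more inhibition averaged across four replicates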
The depositor's hits bear a star; ? = inconclusive; . = not tested or not shown. This is a sample that favours compounds with a hit; in the whole collection about 2.8% have one here.

SMILES	Peg3 prom inh-1	KKLEB tox	CF NFkB inh	Shn3 inh set2	HIF-2a block	TRPM1 prom inh	Peg3 prom inh-2
Clc1ccc(CN2CCc3c([nH]c4ccccc34)C2)cc1Cl	81.4*	-24.1	2.4	0.8	27.2	3.0	22.6
CC(NS(=O)(=O)OCC(Cl)(Cl)Cl)c1ccc(C(C)(C)C)cc1 (stereo not given)	56.0*	-0.2	28.0	10.2	24.9	-1.1	48.6*
O=C(O)C1C=Cc2ccccc2N1C(=O)c1ccccc1 (stereo not given) (tested in a mixture with another compound)	0.6	8.0	-18.7	-1.4	4.1	11.2	.
COc1ccc(NC(=O)CN2C(=O)NC(c3ccccc3)(c3ccccc3)C2=O)cc1	-5.9	3.7	-12.6	-7.9	11.2	-3.3	.
COc1ccc(C(=O)Nc2cccc(C(=O)N/N=C/c3ccc(OC)cc3OC)c2)cc1	74.2*	7.0	-10.1	9.8	58.5*	54.1	77.2*
COc1ccccc1/C=N/NC(=O)c1ccc(C)nc1	9.4	12.8	-14.9	8.1	22.1	7.8	.
CCC1(c2ccccc2)NC(=O)N(CC(=O)Nc2cc(S(=O)(=O)N3CCCCCC3)ccc2OC)C1=O (stereo not given)	54.0*	-1.2	1.4	14.8	23.7	5.9	69.9*
COc1ccccc1CNC(=O)COC(=O)COc1ccccc1F	8.7	2.9	6.7	4.1	16.8	-1.0	.
COc1ccc(-c2cc(-c3nnc(COC(=O)c4ccc(O)cc4)o3)c3ccccc3n2)cc1OC	52.2*	0.6	43.0	-5.0	-13.6	-2.9	34.1
COc1ccc(NC(=O)Nc2nnc(CC(=O)Nc3ccccc3)s2)cc1	-4.8	-0.4	14.6	0.7	1.4	3.7	.
CC(=O)c1ccc(OCCCCCCCOc2ccc(C(C)=O)cc2)cc1	-5.1	-6.5	1.4	12.2	19.2	-5.8	.
C/C(=N\N=C(N)N)c1ccc(Cl)c(Cl)c1	105.2*	-13.1	4.3	1.1	4.7	-27.0	82.5*
COc1cc(OC)cc(C(=O)Oc2c(CN3CCOCC3)cc(Cl)c3cccnc23)c1	10.1	6.5	-2.6	0.7	16.9	0.7	.
CCc1ccc(CN2CCC(n3nccc3NC(=O)c3cccc(F)c3)CC2)cc1	4.3	5.3	-3.5	26.6	5.8	10.7	.
COc1ccc(OC)c(NC(=O)CCNS(=O)(=O)c2cc(Br)cnc2N)c1	11.0	0.8	-0.8	-3.8	23.1	0.9	.
N=c1c2c(-c3ccccc3)c(-c3ccccc3)n(Cc3ccccc3)c2ncn1CCO	98.5*	-9.9	16.3	-3.1	34.3	26.0	95.8*
CSc1ncc(OCc2ccccc2)c(=O)[nH]1	3.9	-12.7	10.3	1.9	8.3	7.9	.
COC(=O)[C@]12CCCCC=C1N(Cc1ccccc1)C(=O)[C@H](CC(=O)NCc1ccc(OC)c(OC)c1)C2	.	.	.	.	0.2	.	.
CCOc1cccc2sc(N(CCN(C)C)C(=O)/C=C/c3cccs3)nc12	37.7	-24.2	43.6	-42.3	2.5	11.6	.
C=CCN(C(=O)CCC(=O)Nc1cc(C)on1)C(C(=O)NC(C)(C)CC)c1cccc(OC)c1OC (stereo not given)	9.6	-5.7	10.8	11.2	1.9	2.2	.
COc1ccc(Cl)cc1C(=O)NNC(=O)COC(=O)CCN=C1NS(=O)(=O)c2ccccc21	-3.2	17.6	-2.8	4.3	8.5	14.4	.
CCC(C)C(=O)Nc1nc2ccc(OC)cc2s1 (stereo not given)	-271.0	2.9	1.4	-169.5	-234.7	-118.5	.
Cc1ccc(-c2cn3nc(C)c(C)nc3n2)cc1	59.5*	2.8	-19.7	52.0	2.4	63.8*	45.8*
COc1cccc(CN(C)C(=O)[C@@H](NC(=O)c2ccc(C)cc2)C(C)C)c1	20.3	0.7	-2.4	2.9	13.6	3.6	.
COc1ccccc1C(=O)Nc1nc2ccccc2[nH]1	97.8*	-73.6*	-6.5	91.4*	93.4*	96.3*	91.8*
SMILES	Peg3 prom inh-1	KKLEB tox	CF NFkB inh	Shn3 inh set2	HIF-2a block	TRPM1 prom inh	Peg3 prom inh-2
O=C(NC(=O)c1ccccc1)Nc1ccccn1	90.2*	-21.5	12.0	60.6	75.2*	81.3*	76.8*
CCN(CC)CCN(C(=O)c1cc2c(ccc3ccccc32)oc1=O)c1nc2cc3c(cc2s1)OCCO3	95.9*	-1.7	-6.8	47.5	-19.0	74.6*	-10.8
CN1CCC(N(C)C(=O)/C=C/c2cn(-c3ccccc3)nc2-c2cccs2)CC1	76.8*	-11.3	11.0	-15.1	4.1	?	93.5*
COC(=O)C1C(c2ccc(N(C)C)cc2)C(C(=O)OC)S(=O)(=O)CS1(=O)=O (stereo not given)	5.1	22.9	-14.8	-11.9	19.6	-0.2	.
CCCCC(=O)NC(c1ccc(OC)cc1)c1ccc2cccnc2c1O (stereo not given)	51.9*	5.1	-44.1	90.6*	18.7	.	69.4*
CC(NNC(=S)N1CCN(c2ccccn2)CC1)c1nccc2ccccc12 (stereo not given)	91.7*	-11.8	0.5	92.8*	52.0*	85.9*	87.5*
O=C(NCCN1CCCC1)c1ccccc1Cl	9.1	-6.5	-5.4	-9.6	12.3	-1.8	.
COC(=O)N(C)C[C@H]1OCc2cnnn2CCCC(=O)N([C@@H](C)CO)C[C@H]1C	-4.8	-7.4	12.9	2.7	6.2	.	.
Cc1ccc(-c2nc3ncccc3o2)cc1NC(=O)Cc1ccc(Cl)cc1	51.1*	-4.4	-5.7	-3.5	-2.5	-9.2	25.1
CN(C)CCNc1ccc2nnn3c4ccc(O)cc4c(=O)c1c23	74.9*	-16.6	-30.2	-10.9	27.0	25.4	55.8*
CC(=O)OCCNc1cc(SCc2ccco2)c2nonc2c1[N+](=O)[O-]	52.1*	12.7	28.5	-21.6	8.5	15.3	68.8*
C=C1CC(Cn2cc(Br)c(=O)[nH]c2=O)(c2ccc(-c3ccccc3)cc2)OC1=O (stereo not given)	99.6*	-48.9	87.1*	94.8*	94.2*	108.6*	97.5*
NS(=O)(=O)c1ccc(CCNC(=O)c2cc(-c3cccs3)nc3ccccc23)cc1	53.9*	0.0	-16.0	7.4	-9.7	8.3	41.1*
O=C(N/N=C/c1ccc(Cl)c([N+](=O)[O-])c1)c1cc(-c2ccc3c4c(cccc24)CC3)n[nH]1	111.5*	0.8	-10.3	10.4	9.9	57.2	55.4*
Cc1cc(C)c2c(N)c3ccccc3nc2n1	86.6*	8.7	-146.5	-36.1	14.7	66.2*	90.5*
